Compound activity (PubChem BioAssay)
Shown are actives, neighbours in structure and some others; about 2.7% of the full set was active somewhere.
FID counter – fluorescent intercalator displacement, NS3 helicase counter-screen; DNA fluorescent intercalator displacement, fluorescence; inhibition, % at 7.9 µM; hit rate 0.17% among 290,000; AID 1845; in the data active means inhibition above about 37%;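 further: higher means more ethidium bromide displaced from hairpin DNA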
TMEM16A inh – inhibitors of mouse TMEM16A calcium-activated chloride channel; Q8BHY3; HEK293 TMEM16A/YFP iodide influx fluorescence, ionomycin; normalized B-score (activity score, 25-100; higher = stronger inhibition) at 10 µM; AID 588511; hit rate 1.2% among 310,000;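 active means ratio plate-corrected score three or more library SD toward inhibition, starting fluorescence score within five deviations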;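 further: score derived from kinetic fluorescence span divided by baseline fluorescence per well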
PP5 inh – inhibitors of human protein phosphatase 5 (PP5); P53041; purified PP5c, OMFP substrate fluorescence; inhibition, % at 6.7 µM; hit rate 0.18% among 320,000; AID 1987;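 active means inhibition above the campaign's mean inhibition across all tested compounds plus 3 SD, cut at about 9.5% in these data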
Target sequence (P53041 whole entry, looked up): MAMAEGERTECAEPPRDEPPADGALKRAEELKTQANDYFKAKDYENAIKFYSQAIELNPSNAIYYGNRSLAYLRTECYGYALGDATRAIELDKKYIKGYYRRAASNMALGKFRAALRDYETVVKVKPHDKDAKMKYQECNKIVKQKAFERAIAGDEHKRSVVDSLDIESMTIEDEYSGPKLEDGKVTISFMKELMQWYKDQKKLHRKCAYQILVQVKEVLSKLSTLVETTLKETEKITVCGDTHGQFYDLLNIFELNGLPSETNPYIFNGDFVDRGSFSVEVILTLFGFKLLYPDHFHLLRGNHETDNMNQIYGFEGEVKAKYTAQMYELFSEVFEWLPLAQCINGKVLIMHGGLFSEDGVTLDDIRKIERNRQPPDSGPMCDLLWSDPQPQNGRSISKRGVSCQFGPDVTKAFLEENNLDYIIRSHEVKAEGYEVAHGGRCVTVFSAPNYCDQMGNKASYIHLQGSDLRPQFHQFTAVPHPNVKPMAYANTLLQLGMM
PP1 inh – counter-screen for PP5 inhibitors: inhibitors of human PP1-alpha. inhibition, % at 6.7 µM. purified PP1alpha, OMFP fluorescence. P62136. hit rate 0.9% among 320,000;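 active means inhibition above the mean inhibition of all tested compounds plus 3 SD, computed separately for each screening campaign, cut at about 15% in these data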
TMEM16A act – mouse TMEM16A channel activation, primary screen. hit rate 0.3% among 340,000. HEK293 TMEM16A/YFP-H148Q/I152L, iodide quench fluorescence; hits give low values. Q8BHY3. B-score at 10 µM;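 active means fluorescence-ratio B-score plate-corrected deviation score at least 3 library SD below zero, with starting fluorescence score within 5 deviations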;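 further: channel opened by trigger with iodide after compound preincubation; score built on the fluorescence ratio of max minus min over baseline; more negative score means more quench and so TMEM16A activation or potentiation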
PREPL inh – inhibits the human prolyl oligopeptidase-like enzyme; Q4J6C6; recombinant PREPL, fluorescence polarization activity-based probe; inhibition, % at 5.96 µM; hit rate 0.68% among 320,000; AID 2751; in the data active means inhibition above about 43%
PP5 conf – PP5 (human) inhibition, confirmation; shares compounds with PP5 inh; Purified PP5, fluorogenic phosphatase substrate, fluorescence; inhibition, % at 6.7 µM; hit rate 22% among 460; AID 2331; in the data active means inhibition above about 9.5%
PP1 counter 3x – PP1 phosphatase inhibition, counter-screen for PP5 inhibitors; shares compounds with PP5 inh; PP1 enzyme, fluorescent phosphatase substrate; inhibition, % at 6.7 µM; hit rate 4% among 460; AID 2355; in the data active means inhibition above about 16%
Hits are given with their value; . = inactive; / = no result shown.

SMILES	FID counter	TMEM16A inh	PP5 inh	PP1 inh	TMEM16A act	PREPL inh	PP5 conf	PP1 counter 3x
CC1=C(C(=O)Nc2cc(-c3cccc(F)c3)[nH]n2)C2(CCCCC2)OC1=O	.	.	10	.	.	.	15	.
COc1ccc(C(=O)c2nccc3cc(OC)c(OC)cc23)cc1OC	/	/	13	.	.	.	48	.
CC(C)=CC(=O)N1CCCc2ccccc21	.	.	9.7	.	.	.	.	.
COc1cccc(OC)c1C(=O)Nc1nc2ccc(S(C)(=O)=O)cc2s1	.	.	.	.	.	.	/	/
Nc1nc(Nc2cccc(F)c2)nc(NCc2ccco2)c1[N+](=O)[O-]	.	.	11	.	.	.	.	.
CCCOc1cc2c(C#N)c(N3CCCC3)nc(N)c2c(N)n1	/	.	11	.	.	.	38	.
Cc1ccc(SCCNC(=O)/C=C/c2ccc(Cl)cc2)cc1	.	.	.	.	.	.	/	/
O=C(Nc1nnc(-c2ccncc2)o1)c1ccc(Br)s1	.	.	.	.	.	.	/	/
O=C(CSC(=O)c1ccccc1)Nc1ccccc1F	/	/	/	/	.	.	/	/
Cc1ccc(S(=O)(=O)N2CCN(C(=O)CN3CCOCC3)C2C(C)C)cc1 (stereo unspecified)	.	.	12	.	.	.	.	.
CC(C)C(=O)Nc1cccc(C(=O)Nc2ccccc2C(=O)O)c1	.	.	10	.	.	.	.	.
CCCN(CCC)C(=O)CC(c1ccccc1)c1cc(Br)ccc1O (stereo unspecified)	.	.	12	.	.	.	.	.
COc1cccc(C(C[N+](=O)[O-])c2c(C)[nH]n(-c3ccccc3)c2=O)c1 (stereo unspecified)	.	.	12	.	.	.	.	.
CC(C)CCn1c(N)c(S(=O)(=O)c2cccs2)c2nc3ccccc3nc21	.	.	10	.	.	.	.	.
COc1cc(NC(=O)Cn2cnc(S(=O)(=O)N3CCOCC3)c2)cc(OC)c1OC	.	.	.	.	.	.	/	/
O=C(CCN1CCCCC1)N/N=C/c1c[nH]c2ccccc12	.	.	.	.	.	.	/	/
COC(=O)C1(C)NC(c2ccc(O)cc2)C2C(=O)N(c3ccc(F)cc3)C(=O)C21 (stereo unspecified)	.	.	10	.	.	.	.	.
O=C(NCc1ccccc1)C(c1cccs1)N(C(=O)c1csnn1)C1CC1 (stereo unspecified)	.	.	.	.	.	.	/	/
O=C(N/N=C/c1ccncc1)c1ccc(NC(=O)c2cccc(Cl)c2)cc1	.	.	.	.	.	.	/	/
Cn1cc(CNCCCn2ncc3ccccc32)c(-c2ccccc2F)n1	.	.	16	.	.	.	.	.
O=c1oc2ccc(Cl)cc2nc1/C=C(\O)c1cccs1	.	.	12	.	.	.	.	.
Cc1onc(-c2c(F)cccc2Cl)c1C(=O)Nc1cc(S(=O)(=O)N2CCCCC2)ccc1O	/	/	/	/	.	/	/	/
Cn1c(SCC(=O)N2c3ccccc3CCc3ccccc32)nnc1-c1ccc(O)cc1	.	.	9.7	.	.	.	.	.
N#Cc1c(N2CCCC2)nc(N)c2c(N)nc(N3CCCC3)cc12	.	.	16	.	.	.	25	18
Cc1onc(-c2ccccc2)c1C(=O)OCC(=O)Nc1ccc(OC(F)(F)F)cc1	/	/	9.7	.	.	.	.	.
SMILES	FID counter	TMEM16A inh	PP5 inh	PP1 inh	TMEM16A act	PREPL inh	PP5 conf	PP1 counter 3x
CCOC(=O)C1=C(C)OC2(O)c3ccccc3C(=O)C12O (stereo unspecified)	.	.	12	.	.	.	41	.
COc1ccc(CN(C2CCCC2)S(=O)(=O)c2ccc(-n3cnnn3)c(OC)c2)cc1OC	.	.	.	.	.	.	/	/
Cc1cccc(NC(=O)Cn2c(O)c(N=NC(=O)c3ccncc3)c3ccccc32)c1	.	.	.	.	.	.	/	/
Cc1cccc(C(=O)NCC(=O)N2CCN(c3ccccn3)CC2)c1	/	/	/	/	.	.	/	/
COc1ccc2[nH]c(=O)c(CN(Cc3nnnn3Cc3ccco3)C3CCCCC3)cc2c1	.	.	.	.	.	.	/	/
CCC(C)(NC=O)C(=O)Nc1c(C)cccc1C (stereo unspecified)	.	.	.	.	.	.	/	/
O=C(NCCc1ccccn1)c1cc(-c2cccc3ccccc23)nc2ccccc12	.	.	21	.	.	.	.	.
COCCCNC(=O)Cn1cnc2c(OCc3ccccc3)ncnc21	/	/	/	/	.	.	/	/
Cc1ccc(Cl)cc1NC1=C/C(=N\S(=O)(=O)c2cccs2)c2ccccc2C1=O	.	.	11	.	.	.	42	.
CC(C)Nc1nc(NC(C)C)nc(C(N)=O)n1	.	.	11	.	.	.	.	.
CCc1c(C)nc(SCC(=O)N2CCCCC2CC)[nH]c1=O (stereo unspecified)	.	.	.	.	.	.	/	/
C=CCc1c(C)nc(SC)nc1Nc1ccc(C(=O)O)cc1	.	.	11	.	.	.	.	.
CCCNC(=O)c1ccccc1NS(=O)(=O)c1ccc(OC)c(OC)c1	.	.	.	.	.	.	/	/
CC(=O)c1ccc(S(=O)(=O)N2CCN(CCOc3ccccc3)CC2)cc1	/	/	/	/	.	.	/	/
CCN(CC(=O)Nc1c(F)cccc1F)C(=O)c1ccc2ccccc2n1	/	.	.	.	.	.	/	/
Cc1no[n+]([O-])c1COc1cccc(/C=C2\N=C(c3ccccc3)OC2=O)c1	.	.	.	.	.	.	/	/
N=c1c2c(-c3ccccc3)c(-c3ccccc3)oc2ncn1CCN1CCOCC1	.	.	11	.	.	.	.	.
CCn1c(SCC(=O)NC2CCCCC2)nnc1-c1ccco1	.	.	.	.	.	.	/	/
COc1ccc(NC(=O)c2ccc3c(c2)S(=O)(=O)N=C2CCCCCN23)cc1S(N)(=O)=O	/	/	/	/	.	/	/	/
CC(C)(C)c1ccc(S(=O)(=O)N2CCN(CC(O)CN3CCOCC3)CC2)cc1 (stereo unspecified)	/	/	/	/	.	.	/	/
CC(=O)C1=C(C)OC2(O)c3ccccc3C(=O)C12O (stereo unspecified)	.	.	14	.	.	.	35	.
COc1ccc(C(CNC(=O)c2cccc(Br)c2)N2CCCC2)cc1 (stereo unspecified)	.	.	10	.	.	.	.	.
CCCCN(CC)c1nc(N)c2c(N)nc(OCC)cc2c1C#N	.	.	12	.	.	.	25	.
CC(c1ccco1)N(C(=O)c1cc(Cl)cc(Cl)c1)c1ccccn1 (stereo unspecified)	.	.	.	.	.	.	/	/
Cc1nn(-c2ccccc2)c2nc(-c3cccs3)cc(C(=O)NN)c12	.	.	.	.	.	.	/	/
C/C(=C/C(=O)N1CCc2ccccc21)C(=O)O	.	.	.	.	.	.	/	/
